Screening data (PubChem)
Eya2 inh = qHTS Assay for Inhibitors of the Phosphatase Activity of Eya2. recombinant Eya2, OMFP fluorescence dephosphorylation (OMFP is methylfluorescein phosphate). Potency, µM (titrated, usually from 76.9 µM), hits mostly inhibitors. hit rate 0.006% among 330,000
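Eya2 (0.2 uM) preincubated 10 min at ambient with compound, then OMFP substrate added at 50 uM; 10 min reaction in 50 mM HEPES pH 7.5, 50 mM NaCl, 5 uM MgCl2, 0.05% BSA, 1 mM DTT. Fluorescence read at Ex 485/Em 525 nm.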
Six1-Eya2 inh = qHTS Assay for Inhibitors of the Six1/Eya2 Interaction; Homeobox protein SIX1 (Homo sapiens) + Protein phosphatase EYA2 (Homo sapiens), …; hit rate 0.56% among 360,000; activity change, % (test concentration not listed); AID 651725, 2012; AlphaScreen GST-Six1/His-Eya2 binding, biochemical; stronger effect = lower value; in the data active means activity change below about -65%; inconclusive means mostly about -30% to -63%
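Homogeneous AlphaScreen proximity assay pairing GST-Six1 with His-tagged Eya2 (added as 5X mix: 250 nM and 500 nM) in 50 mM Tris pH 8.0, 300 mM NaCl, 1 mM TCEP. Glutathione donor and nickel acceptor beads; 1 h, 37 °C, dark.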
CtBP-E1A inh = qHTS Assay for Inhibitors of the CtBP/E1A Interaction | AID 651724, 2012 | CtBP / adenovirus E1A interaction (AlphaScreen) | activity change, % (no concentration beside the values) | AlphaScreen GST-E1A/His-CtBP binding, 1536-well; stronger effect = lower value | hit rate 0.49% among 340,000; in the data active means activity change below about -65%; inconclusive means mostly about -30% to -63%
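Protein mix (5X: 125 nM each GST-E1A, His-CtBP) was incubated with pinned compound 2 h at 37 deg C in dark, in 50 mM Tris pH 8.0 buffer with 300 mM NaCl. Glutathione donor and nickel acceptor beads followed; AlphaScreen signal read after 1 h.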
JMJD2E inh = qHTS Assay for Inhibitors of Human Jumonji Domain Containing 2E (JMJD2E). AID 2147, 2009. JMJD2E catalytic domain, FDH-coupled NADH fluorescence (FDH is formaldehyde dehydrogenase). Potency, µM (series often up to 57.1 µM), actives largely listed as inhibitors. hit rate 1.6% among 230,000. Lysine-specific demethylase 4E (Homo sapiens), B2RXH2; active means well fitted inhibition curve with a large enough effect, not every such curve was filed as active; inconclusive means small, poorly fitted or top-dose-only effect, or another doubt; inactive means no such curve, though single readings can be large or run the other way; further: nearly all actives have a fitted effect of over 50% in size
Target sequence (B2RXH2 1-337 limits assumed): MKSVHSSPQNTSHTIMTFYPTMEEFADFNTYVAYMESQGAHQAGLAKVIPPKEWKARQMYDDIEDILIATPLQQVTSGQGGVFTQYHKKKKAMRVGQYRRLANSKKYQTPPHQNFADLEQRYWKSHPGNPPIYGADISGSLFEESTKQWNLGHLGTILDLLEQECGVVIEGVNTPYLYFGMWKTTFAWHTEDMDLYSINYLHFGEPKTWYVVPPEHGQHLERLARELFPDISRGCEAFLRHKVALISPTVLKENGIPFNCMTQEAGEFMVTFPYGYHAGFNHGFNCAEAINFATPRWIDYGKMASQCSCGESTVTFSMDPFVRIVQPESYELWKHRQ
GALK inhibitor = qHTS Assay for Inhibitors of Human Galactokinase (GALK) | P51570 | Purified GALK, Kinase-Glo residual ATP luminescence | Potency, µM (titrated, usually from 57.5 µM), most hits filed as inhibitors | hit rate 0.007% among 270,000 | AID 1868, 2009
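Kinase-Glo Plus luminescence measured ATP left after a 1 h room-temperature reaction. The reaction used 5 nM GALK, 100 uM galactose and 35 uM ATP at pH 8.0 (20 mM HEPES, 5 mM MgCl2, 60 mM NaCl, 1 mM DTT, 0.01% BSA).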
Anesthetic bind = qHTS Assay for Identification of Novel General Anesthetics; Potency, µM (titrated, usually from 77.5 µM), most hits filed as inhibitors; hit rate 0.074% among 350,000; apoferritin/1-aminoanthracene competitive binding, fluorescence; Ferritin light chain (Equus caballus), P02791; AID 485281, 2010; further: nearly all actives have a fitted effect of over 20% in size
Target sequence (P02791 2-175 limits assumed): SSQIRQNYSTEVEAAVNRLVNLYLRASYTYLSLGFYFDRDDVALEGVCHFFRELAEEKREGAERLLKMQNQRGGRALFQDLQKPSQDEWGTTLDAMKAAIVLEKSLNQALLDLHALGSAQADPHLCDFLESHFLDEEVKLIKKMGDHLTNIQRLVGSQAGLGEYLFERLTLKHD
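Horse-spleen apoferritin (10 uM) was mixed with 50% saturated 1-aminoanthracene in PBS, exposed to compounds for 10 min at room temperature, and read for fluorescence (ex 380 nm, em 535 nm). Competitive displacement was fitted with a four-parameter Hill equation.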
Large screens that a line does not name were inactive. Many of the other results were omitted from the sample, so hits are more common in it than they were. Unless noted, the call rests on the fitted dose curve; in most records, active means well fitted curve in the direction sought with a large enough effect; inconclusive means small, poorly fitted or top-dose-only effect, or another doubt; inactive means no such curve, though single readings can be large; an effect the other way counts as inactive or inconclusive.

CN1C(=O)C(=Cc2coc3ccccc3c2=O)C(=O)N(C)C1=O	none (no result: CtBP-E1A inh)
CN(C)c1ccccc1	none (no result: Eya2 inh, JMJD2E inh, GALK inhibitor, Anesthetic bind)
C[C@H]1O[C@@H](O[C@H]2[C@@H](O)C[C@H](O[C@H]3[C@@H](O)C[C@H](O[C@H]4CC[C@]5(C)C6CC[C@]7(C)[C@@H](C8=CC(=O)OC8)CC[C@]7(O)C6CC[C@@H]5C4)O[C@@H]3C)O[C@@H]2C)C[C@H](O)[C@@H]1O (stereo not given in full)	none (no result: Eya2 inh, Six1-Eya2 inh, CtBP-E1A inh, GALK inhibitor, Anesthetic bind)
O=C(CCN1CCOCC1)Nc1ccc(Br)cc1C(=O)c1ccccc1	Six1-Eya2 inh -74, CtBP-E1A inh -85, Anesthetic bind inconclusive (no result: JMJD2E inh)
O=c1c2ccccc2[se]n1-c1ccccc1	CtBP-E1A inh inconclusive, JMJD2E inh 0.4µM, Anesthetic bind inconclusive
CN(C)C1C(=O)C(C(N)=O)=C(O)C2(O)C(=O)C3=C(O)c4c(O)cccc4C(C)(O)C3C(O)C12 (stereo not given)	Six1-Eya2 inh inconclusive, CtBP-E1A inh -68 (no result: JMJD2E inh, GALK inhibitor)
O=C(N/N=C/c1c(O)n(Cc2ccc(F)cc2)c(=O)[nH]c1=O)c1ccccc1	Six1-Eya2 inh -74, CtBP-E1A inh -81, JMJD2E inh inconclusive
COc1cc(O)c(C(=O)O)c(-c2cc(O)c(O)cc2C)c1	JMJD2E inh 14µM
COC1(C)CC(c2ccccc2)c2c(c3ccccc3oc2=O)O1 (stereo not given)	none (no result: Eya2 inh, Six1-Eya2 inh, CtBP-E1A inh, JMJD2E inh, GALK inhibitor)
CC(=O)N(O)[C@@H]1c2cc(C#N)ccc2OC(C)(C)[C@H]1O	JMJD2E inh inconclusive (no result: Eya2 inh, Six1-Eya2 inh, CtBP-E1A inh, GALK inhibitor)
CSc1nnc([C@@H](N)Cc2c[nH]c3ccccc23)o1	JMJD2E inh 4.5µM
COc1ccc(C2CC(c3c(O)n(CCc4ccccc4)c(=O)[nH]c3=O)=NN2)cc1OC (stereo not given)	Six1-Eya2 inh -68, JMJD2E inh inconclusive
NC(=O)CF	none (no result: Eya2 inh, Six1-Eya2 inh, CtBP-E1A inh, JMJD2E inh, GALK inhibitor)
O=C(N/N=C/c1c(O)n(Cc2ccccc2)c(=O)[nH]c1=O)c1ccncc1	Six1-Eya2 inh -72, CtBP-E1A inh inconclusive, JMJD2E inh 20µM
O=C(O)c1ccc(N=Cc2c(O)n(Cc3ccc(F)cc3)c(=O)[nH]c2=O)cc1	none
CN(C)[C@@H]1C(=O)C(C(N)=O)=C(O)[C@]2(O)C(=O)C3=C(O)c4c(O)ccc(Cl)c4[C@](C)(O)[C@H]3C[C@@H]12	none (no result: Eya2 inh, Six1-Eya2 inh, CtBP-E1A inh, GALK inhibitor)
CCn1nc(-c2ccccc2)nc2c(=O)n(C)c(=O)nc1-2	Eya2 inh 56µM, JMJD2E inh 28µM, GALK inhibitor 0.89µM
CC1(C)Cc2c(sc3nc4n(-c5ccccc5)c(=O)c(CCC(=O)O)nn4c(=O)c23)CO1	Six1-Eya2 inh inconclusive, CtBP-E1A inh inconclusive, JMJD2E inh 32µM
CSc1ncc(/C=C2/C(=O)NC(=O)N(C3CCCCC3)C2=O)cn1	JMJD2E inh 22µM
Cc1ccc(-c2cn3c(=S)[nH]nc3s2)cc1	JMJD2E inh 6.3µM
CCCCCC1CC(CC#CCN2CCOCC2)C(=O)O1 (stereo not given)	JMJD2E inh inconclusive
CN(C(=O)Cc1ccc(Cl)c(Cl)c1)C(CN1CCCC1)c1cccc(N=C=S)c1 (stereo not given)	none (no result: Eya2 inh, Six1-Eya2 inh, CtBP-E1A inh, JMJD2E inh, GALK inhibitor)
CC(=O)C[C@H](c1ccccc1)c1c(O)c2ccccc2oc1=O	none (no result: Eya2 inh, Six1-Eya2 inh, CtBP-E1A inh, JMJD2E inh, GALK inhibitor)
Cc1cccc(N=Nc2ccc(N(C)C)cc2)c1	Six1-Eya2 inh -72, CtBP-E1A inh inconclusive (no result: JMJD2E inh)
CCCCC(=O)N/N=C/c1c(O)n(Cc2ccc(F)cc2)c(=O)[nH]c1=O	Six1-Eya2 inh -68, CtBP-E1A inh inconclusive, JMJD2E inh inconclusive (no result: GALK inhibitor)
Nc1nc(/C(=C/CC(=O)O)C(=O)NC2C(=O)N3C(C(=O)O)=CCSC23)cs1 (stereo not given)	JMJD2E inh inconclusive (no result: Eya2 inh, Six1-Eya2 inh, CtBP-E1A inh, GALK inhibitor)
CCCOCCN(C(=O)CCl)c1c(CC)cccc1CC	none (no result: Eya2 inh, Six1-Eya2 inh, CtBP-E1A inh, JMJD2E inh, GALK inhibitor)
CSc1ncc(/C=C2/C(=O)NC(=O)N(c3ccc(C(C)C)cc3)C2=O)cn1	JMJD2E inh inconclusive
